# In PubChem BioAssay AID504834 (National Center for Advancing Translational Sciences (NCATS), 2011):
# Out of some 320,000 compounds screened, about 22,000 (6.9%) were called active. A call without a number means that no potency is given here. Roughly 27% stayed inconclusive and do not appear here. Calls come from the whole dose curve; as a rule, active = well fitted inhibition curve with a large enough effect; inconclusive = small, poorly fitted or top-dose-only effect, or another doubt; inactive = no such curve, though single readings can be large or run the other way. This excerpt belongs to a sample that is enriched for actives. Where a SMILES comes first, the peptide text is derived from it. [ ]: non-standard residue; d: D form. The star is where a group is joined. PhAc = O=C(Cc1ccccc1)*
# Assay: Primary qHTS for delayed death inhibitors of the malarial parasite plastid, 96 hour incubation
# Details: P. falciparum luciferase reporter growth; series mostly up to 28.7 µM
# How it was run: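 P. falciparum expressing integrated firefly luciferase grown in erythrocytes (2% hematocrit, 0.05% parasitemia final) with compounds for 96 hours at 37 C, 5% CO2. Growth inhibition read as loss of luminescence after adding luciferase detection reagent.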
# Potency is the fitted concentration of half-maximal effect.
row,Compound,Potency
1,Cc1nnc(SCC(=O)N/N=C/c2cn(-c3ccccc3)nc2-c2ccc(F)cc2)n1-c1ccccc1,inactive
2,Cn1c(=NC(=O)c2cnccn2)sc2ccccc21,11.7 µM (active)
3,O=C(Nc1ccccc1)N(Cc1cccnc1)Cc1ccco1,inactive
4,CCOC(=O)CSc1nnc(-c2ccco2)n1C,inactive
5,CCOc1cc(CN2CCN(C(=O)CC(C)C)CC2)ccc1OC,inactive
6,Cc1ccc(OCC(=O)Nc2ccccc2C(=O)NC2CC2)cc1C,inactive
7,O=C(N/C(=C\c1ccc(O)cc1)C(=O)N1CCCCC1)c1ccccc1,inactive
8,CCOCCCNC(=O)C1(O)c2cc(Br)ccc2NC(=O)N1c1ccc(C)c(C)c1 (stereo not given),inactive
9,S=C(NCc1ccco1)NCc1ccccc1Cl,inactive
10,CC(NC(=O)c1ccc(S(=O)(=O)Nc2ccccc2)cc1)c1ccc(S(N)(=O)=O)cc1 (stereo not given),inactive
11,Cc1ccc(S(=O)(=O)N(CC(=O)NCCSC2CCCCC2)c2ccccc2F)cc1,1.65 µM (active)
12,CCC(=O)c1cc(F)ccc1OCC(=O)Nc1ccc2c(c1)OCCO2,inactive
13,Cc1ccc(S(=O)(=O)N2CCCCC2)cc1C(=O)N1CCN(CCO)CC1,inactive
14,CC1CCN(C(=O)c2ccc(S(=O)(=O)Cc3cc(F)ccc3F)c([N+](=O)[O-])c2)CC1,10.4 µM (active)
15,O=C(C[n+]1ccccc1)N/N=C/c1ccc(O)cc1,inactive
16,CN(CC(=O)Nc1c(Cl)cccc1Cl)C(=O)CNC(=O)C1CCCCC1,inactive
17,O=C(CSc1nc2[nH]c(=O)[nH]c(=O)c2s1)Nc1cccc(F)c1,inactive
18,Cc1cc(C)cc(OCC(=O)OCC(=O)NC2CCCC2)c1,inactive
19,Cc1ccc(/C=C2\SC(=S)N(CCC(=O)Nc3ccc(O)cc3)C2=O)cc1,inactive
20,Cc1ccc(NC(=O)CCCNC(=O)c2ccc(Cl)cc2)cc1S(=O)(=O)N1CCOCC1,inactive

row,Compound,Potency
1,CC(C)OC(=O)c1sc2nc3c(cc2c1N)C(=O)CCC3,5.22 µM (active)
2,Cc1ccc(-c2nc(CS(=O)CC(=O)N3CCN(c4ncccn4)CC3)c(C)o2)cc1 (stereo not given),inactive
3,CC(C)C(=O)Nc1ccc2c(c1)oc1ccccc12,inactive
4,COc1ccc(CNC(=O)CN2C(=O)NC3(CCCc4sccc43)C2=O)cc1 (stereo not given),inactive
5,CCOC(=O)C1=C(N)N(c2ccc(C)cc2)C2=C(C(=O)CCC2)C1c1cccs1 (stereo not given),3.7 µM (active)
6,COc1ccc(N2CCN(C(=O)c3cccs3)CC2)cc1,13.1 µM (active)
7,Cc1ccc(-c2csc(SCC(=O)Nc3cc(C)on3)n2)cc1,inactive
8,CCCCn1c(N)c(N(CCC(C)C)C(=O)c2ccc(COc3ccccc3)o2)c(=O)[nH]c1=O,inactive
9,O=C(O)CN1c2cccc3cccc(c23)S1(=O)=O,inactive
10,CC1=C(C(=O)OCc2ccccc2)C(c2ccc(C(F)(F)F)cc2)NC(=O)N1CCCCCC(=O)O (stereo not given),13.1 µM (active)
11,Cc1cccc(NC(=O)C(C)N2C(=O)C3C4CC(C(Br)C4Br)C3C2=O)c1 (stereo not given),inactive
12,Cc1ccc(S(=O)(=O)N(C)CC(=O)NC2CCCC2)cc1,inactive
13,Cc1ccc(S(=O)(=O)N2CCOCC2)cc1NC(=O)COC(=O)c1cnccn1,inactive
14,CCN1CCN(C(=O)N[C@@H](C(=O)N[C@@H]2C(=O)N3C(C(=O)O)=C(CSc4nnnn4C)CS[C@H]23)c2ccc(O)cc2)C(=O)C1=O,inactive
15,Nc1ncc(CN2CCCC(C(=O)Nc3ccc(-c4ccco4)cc3)C2)cn1 (stereo not given),inactive
16,CCCn1cc(S(=O)(=O)c2ccc(C)cc2)c(=O)c2cc(OCC)ccc21,inactive
17,COc1ccccc1CCC(=O)OCC(=O)N1CCN(S(=O)(=O)c2ccc(C)cc2C)CC1,inactive
18,COc1ccc(OC)c(C(C)NC(=S)Nc2ccc(S(=O)(=O)Nc3ncccn3)cc2)c1 (stereo not given),inactive
19,Cc1cc(=O)oc2c(C(=O)c3ccccc3)c(OCC(N)=O)ccc12,inactive
20,CC1=C(C(=O)Nc2ccccc2)SCCO1,inactive

row,Compound,Potency
1,CC(C)COc1ccc(C(=O)OCC(=O)NCCC2=CCCCC2)cc1,inactive
2,CC(NC(=O)C1CCCN(S(=O)(=O)c2ccc(-n3cnnn3)cc2)C1)c1ccc(F)cc1 (stereo not given),inactive
3,COc1ccc(C(=O)NNc2cc(C)nc(NNC(=O)c3ccc(OC)cc3)n2)cc1,inactive
4,COc1ccc(/C=C2\SC(=S)N(CCC(=O)Nc3cccc(C(=O)O)c3)C2=O)cc1OC,inactive
5,CC(=O)Nc1ccc(NC(=O)CN2C(=O)COc3ccc(S(=O)(=O)N4CCCCC4)cc32)cc1,inactive
6,CC(=O)N1CCc2cc(S(=O)(=O)NC3CCCCC3)ccc21,inactive
7,Nc1ccc(Nc2ccccc2)cc1,9.28 µM (active)
8,O=C(Cc1ccccc1)N1CCN(S(=O)(=O)c2ccc([N+](=O)[O-])cc2)CC1,inactive
9,CCc1cccc(NC(=S)N(CCN(C)C)C2CCN(C(C)C)CC2)c1,inactive
10,C/C(=C/c1ccccc1)C(=O)N1CCN(c2ccccc2)CC1,inactive
11,Clc1ccc(C(Cn2ccnc2)OCc2ccsc2Cl)c(Cl)c1 (stereo not given),6.75 µM (active)
12,COC(=O)c1cccc(NS(C)(=O)=O)c1,inactive
13,CCN(CC)CCNC(=O)C1c2ccccc2C(=O)N(C)C1c1cn(C)c2ccccc12 (stereo not given),2.94 µM (active)
14,CC(C)C[C@@H](NC(=O)[C@H]1CCCN1C(=O)Cc1ccccc1)C(N)=O (PhAc-[dP]-[dL]-NH2),inactive
15,CC(=O)Nc1cccc(C(=O)OCC(=O)Nc2nnc(-c3ccccc3)o2)c1,inactive
16,Cn1ccc(=Nc2ccc(NC(=O)c3ccc(N=c4ccn(C)c5ccc([N+](=O)[O-])cc45)cc3)cc2)cc1,0.165 µM (active)
17,COc1cc(NC(=O)c2cncc(-c3ccc(C#N)cc3)c2)cc(C(=O)Nc2cccc(C(F)(F)F)c2)c1,6.57 µM (active)
18,O=C1[C@H]2[C@@H](c3ccc(F)cc3)N3C(=O)N(c4ccc(C(F)(F)F)cc4)C(=O)[C@@]3(Cc3ccccc3)[C@H]2C(=O)N1C1CCCCC1,5.22 µM (active)
19,CCOC(=O)c1c(NC(=S)NC(=O)/C=C/c2cccs2)sc(C)c1C,inactive
20,CCOc1ccc(NC(=S)NC(=O)/C=C/c2ccc(OC)cc2)c([N+](=O)[O-])c1,inactive
